Screening results as filed in PubChem.
Shown are actives, neighbours in structure and some others; about 0.89% of the full set was active somewhere.
A1 inh: inhibitors of A1; MEF A1-2A-BIM cells, caspase-Glo luminescence, 3 h; percent of clofoctol signal, DMSO as zero; caspase activation, % (concentration not given with the values); actives 0.51% (n = 21,000);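 active means most replicate scores above 10, or exactly half above 10 with mean activity above 10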;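 further: effector caspase 3 and 7 activity cleaving a DEVD luciferin substrate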
BJeLR viab HTS: lowers viability of BJeLR cells; actives 0.64% (n = 30,000); AID 2275; BJeLR fibroblasts viability, CellTiterGlo ATP luminescence, 48 h; HRASV12, hTERT and SV40 LT/ST transformed; viability loss activity score, % (concentration not given with the values); in the data active means viability loss activity score above about 50%;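 further: higher score means fewer live cells and less ATP luminescence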
* hit, by the source's call; ? = inconclusive; . = no result given.

SMILES	A1 inh	BJeLR viab HTS
CC(=O)O[C@@]1(C)[C@@H]2CC(=C(C)C)C(=O)C[C@@]2(C)CC[C@H]1OC(=O)C1(C)OC1C (some centres undefined)	0	54*
COc1cc(NC(=O)COc2cc(C)c(Cl)c(C)c2)ccc1NC(=O)c1cc2ccccc2o1	17*	7
O=C(NCCNc1ccc2ccccc2c1)c1ccc2nc3ccc(Cl)cc3c(=O)n2c1	.	-4
OC(CN1CCN(c2cccc(Cl)c2)CC1)Cn1c2ccccc2c2ccccc21 (centres undefined)	0	-10
COc1ccc(NC(=O)C2CCCN2c2cccc(C(F)(F)F)c2)cc1OC (centres undefined)	.	-3
COc1cc(O)cc2c1C(=O)OC(C)C2 (centres undefined)	0	5
COc1ccc(C(=O)NC(C)C(c2cccs2)N2CCN(c3ccccc3F)CC2)cc1OC (centres undefined)	.	8
Cn1c2ccccc2c2c(C(=O)N3CCCCC3)cn(C3CCCC3)c(=O)c21	.	2
COc1cc2c(c(OC)c1OC)-c1cc3c(cc1C[C@H]1C(=O)OC[C@@H]1C2)OCO3	1	42
CCCCC[C@H](O)CC(=O)CCc1ccc(O)c(OC)c1	0	3
CC1CCCC(NC(=O)C2CCC(Cn3c(=O)[nH]c4ccccc4c3=O)CC2)C1C (centres undefined)	1	8
C=CCn1cnc2ccc(Br)cc2c1=O	.	-1
N#CSCC(=O)C12CC3CC(CC(C3)C1)C2	36*	23
Cc1cc(Br)ccc1NCc1ccc2c(c1)OCO2	-2	-5
O=C1/C(=C/N2CCCCC2)Nc2ccccc21	.	-6
C=C(CO)C(=O)O[C@H]1C[C@@]23O[C@@H]2CC/C(=C/[C@H]2OC(=O)C(=C)[C@H]12)CO[C@@H]3O	0	-2
CCOc1ccc(-c2c(C#N)c(N)nc(SCC(=O)c3ccc(Cl)cc3)c2C#N)cc1	16*	4
CC1(C)CC(=O)C2=C(C1)Nc1ccccc1N(C(=O)c1ccccc1)C2c1ccccc1 (centres undefined)	1	-1
C=CCn1c(=S)sc2c(Sc3nnc(-c4ccco4)o3)ncnc21	?	63*
O=C(NCC1CCCO1)c1ccc2c(c1)sc1nc(-c3ccccc3)cn12 (centres undefined)	-1	1
Cc1ccc2nc3c(cc(C(=O)NCCN4CCOCC4)c(=N)n3CC3CCCO3)c(=O)n2c1 (centres undefined)	0	-3
CCN1CCCC1CNC(=O)c1ccc2c(c1)sc1nc(-c3ccc(C)cc3)cn12 (centres undefined)	8	95*
Cc1ccc2nc(S/C=C/C(=O)c3ccccc3)[nH]c2c1	5	72*
CC(=O)NCCSc1nc(-c2cccs2)cc(-c2ccc(F)cc2)c1C#N	10*	-9
COc1cc([C@@H]2c3cc4c(cc3[C@H](O)[C@H]3COC(=O)[C@H]23)OCO4)cc(OC)c1OC	2	54*
SMILES	A1 inh	BJeLR viab HTS
Cc1cc2c(cc1S(=O)(=O)N(C)Cc1ccccc1)OCCN2C	.	0
CCCCCCN(CCCCCC)C(=O)Cc1c(-c2ccc(F)cc2)[nH]c2ccccc12	-1	2
O=C(/C=C/Sc1ccccn1)c1ccccc1	2	76*
Cn1c(=Nc2ccccc2C(=O)O)ccc2ccccc21	-2	3
COc1cc(C2Sc3ccccc3N=C3c4ccccc4C(=O)C32)ccc1OC(C)=O (centres undefined)	.	-8
C=C1C(=O)O[C@H]2C1C[C@@H](OC(C)=O)[C@@]1(C)[C@@H](OC(C)=O)C[C@@H](OC(C)=O)C(=C)[C@H]21 (some centres undefined)	-1	28
CCC1CCc2nc3sc(C(=O)NCCc4ccc(OC)cc4)c(N)c3cc2C1 (centres undefined)	0	1
Oc1ccc(/C=N/c2nccs2)cc1	0	-1
